# Experimental data: PubChem BioAssay AID720650 (Broad Institute, 2013)
# Unmarked numbers belong to inactive results. Activity calls are given as the source filed them. How the calls were made is not given here.
# Assay: C difficile toxins, biochemical counterscreen, UDPG substrate absence, confirmatory dose response (AID 720650)
# Settings: series mostly up to 19.5 µM; activity change, negative = inhibition: at the top concentration
Structure (SMILES),"activity change, negative = inhibition [%]",AC50
CC(OC(=O)c1cccnc1Cl)C(=O)NC1CCCCC1 (stereo not drawn),9.9,
COC(=O)C(Cc1ccccc1)NC(=O)CSc1nc(C)cc(=O)[nH]1 (stereo not drawn),0.635,
COc1cc(/C=N/Nc2ccccn2)ccc1O,,> 39 µM
Cc1cnc(C(=O)OCC(=O)N2C(C)CCCC2C)cn1 (stereo not drawn),5.63,
COc1cc(NC(=O)CSc2nc3[nH]ncc3c(=O)n2-c2ccccc2C)cc(OC)c1OC,-9.91,
O=C(COc1ccc2ccc(=O)oc2c1)NCCN1CCOCC1,-11.5,
CCNC(=O)C[C@H]1CC[C@@H]2[C@@H](COc3ccc(NC(=O)c4ccc5c(c4)OCO5)cc3C(=O)N2C)O1,,> 39 µM
CC[C@H](C)[C@@H]1NC(=O)c2cc([N+](=O)[O-])cc(I)c2NCC[C@@H](C(N)=O)NC(=O)[C@H](CCCN=C(N)N)NC1=O,1.27,
CCOc1cc(NC(=S)NCC2CCCO2)c(OCC)cc1NC(=O)c1ccc(F)cc1 (stereo not drawn),-2.79,
Cc1cc(C)nc(NC(N)=NCCc2ccccc2)n1,,> 39 µM
Fc1ccc(/C=C\c2nccc3c2[nH]c2ccccc23)cc1,-10,
COc1ccc(NC(=O)Nc2nc(C)cc(C)n2)c(OC)c1,-12.3,
O=C(N/N=C/c1ccc(O)c(O)c1)C1CC1,,> 39 µM
Cc1ccc(C2=NS(=O)(=O)N(C)C(C(=O)NCc3ccc4c(c3)OCO4)=C2)cc1,-9.33,
CCCNC(=O)Nc1ccc2c(c1)C(=O)N(C)[C@@H]1CC[C@H](CC(=O)NC3CCC3)O[C@H]1CO2,-5.24,
COc1ccc(C2=NS(=O)(=O)N(C)C(C(=O)NC(C)c3ccccc3)=C2)cc1 (stereo not drawn),-15.3,
CCOc1ccccc1/C=C/c1onc(C)c1S(=O)(=O)N1CCC(C(=O)NC)CC1,-10.6,
Cc1ccc(S(=O)(=O)Oc2ccc(/C=N/NC(=O)c3nn(C)cc3[N+](=O)[O-])cc2)cc1,-0.306,
C[C@H]1CN([C@@H](C)CO)S(=O)(=O)c2ccc(-c3ccncc3)cc2O[C@@H]1CN(C)Cc1ccc(Oc2ccccc2)cc1,1.01,

Structure (SMILES),"activity change, negative = inhibition [%]",AC50
CNC(=O)C[C@H]1CC[C@@H]2[C@H](COc3ccc(NC(=O)c4ccc(OC)cc4)cc3C(=O)N2C)O1,,> 39 µM
CCOc1ccc2c(C)nc(NC3=NC(C)(C)C=C(C)N3)nc2c1,-8.03,
CNC(=O)N(O)C1N(/N=C/c2ccc(SC)cc2)C(=S)SC1(C)C (stereo not drawn),,> 39 µM
O=C(O)c1ccccc1C(=O)c1ccc2c(c1)N(Cc1cccc(F)c1)C(=O)CO2,,19 µM (active)
C[C@H]1CN([C@@H](C)CO)S(=O)(=O)c2ccc(-c3ccncc3)cc2O[C@H]1CN(C)Cc1ccc(Oc2ccccc2)cc1,-6.4,
O=c1[nH]nc(-c2cc(-c3ccccc3)nc3ccccc23)o1,-13.7,
Cc1cc(N/N=C/c2ccncc2)nc2ccccc12,-3.14,
Cc1cc(N/N=C/c2ccc(O)cc2)c2cccc(C)c2n1,,16.3 µM (active)
Cc1cccc(/C=C/c2onc(C)c2S(=O)(=O)N2CCC(C(=O)NC(C)C)CC2)c1,-6.17,
CC1C(c2ccc3c(c2)OCO3)c2cc3c(cc2OC1N1CCOCC1)OCO3 (stereo not drawn),-9.1,
COC(=O)C[C@@H]1CC[C@@H]2[C@H](COC[C@H](O)CN2C(=O)Nc2ccccc2OC)O1,-9.56,
CCNC(=O)C[C@@H]1CC[C@H]2[C@H](COc3ccc(NC(C)=O)cc3C(=O)N2C)O1,6.46,
CC(=O)Nc1ccc(OC(=O)Oc2ccc(NC(C)=O)cc2)cc1,,> 39 µM
O=C(NC(=S)Nc1ccc(O)cc1)c1ccccc1Cl,,13.3 µM (active)
Cc1ccc(S(=O)(=O)Oc2cccc(/C=N/Nc3ccc(C(=O)O)cc3)c2)cc1,,> 39 µM
COc1ccc(/C=C(/C#N)C(=O)Nc2ccc(O)cc2)cc1C(=O)O,,12.2 µM (active)
CN(C(=O)Cn1c(=O)oc2cc(S(=O)(=O)N3CCCC3)ccc21)C1CCCCC1,-7.83,
COc1ccc(C(=O)NC(C(=O)NCc2ccccc2OC)C(C)C)cc1 (stereo not drawn),-8.6,
CCCNC(=O)N1CC[C@@H]2[C@H]1c1cc(-c3ccccc3)ccc1N(C)[C@H]2CO,,3.8 µM (active)
